# Source: PubChem (several laboratories)
# SKKanGAS inh = inhibitors of SKKanGAS S. pyogenes growth in kanamycin (SK-promoter or general growth effect); BacTiter-Glo, 6 h; 300,000 tested, 1.3% active; inhibition, % at 7.5 µM; AID 1662;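 active means mean replicate score, as percent of positive control median, at least 50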;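 further: strain carries kanamycin resistance gene driven by streptokinase promoter and grows in 40 µg/ml kanamycin; loss of luminescence reflects streptokinase promoter inhibition or plain growth inhibition; 0% = median of DMSO wells and 100% = positive control at its reference dose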
# Beta cell apopt = blocks beta cell apoptosis; INS-1E cytokine-induced death, ATP luminescence, 48 h; percent of positive-control rescue, neutral wells zero; protection from apoptosis, % (concentration not given with the values); 300,000 tested, 0.8% active;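 active means Every replicate reaches about 75%, or at least half do and their mean reaches it too, limit read from the data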;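 further: 0% = cytokine-treated negative control wells and 100% = positive control rescue; higher means more ATP so stronger rescue from cytokine killing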
# PP5 inh = inhibitors of human protein phosphatase 5 (PP5); purified PP5c, OMFP substrate fluorescence; P53041; inhibition, % at 6.7 µM; 320,000 tested, 0.18% active; AID 1987;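 active means inhibition above the campaign's mean inhibition across all tested compounds plus 3 SD, cut at about 9.5% in these data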;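 further: 0% = DMSO only and 100% = 100 µM cantharidin control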
# Target sequence (P53041 whole entry, looked up): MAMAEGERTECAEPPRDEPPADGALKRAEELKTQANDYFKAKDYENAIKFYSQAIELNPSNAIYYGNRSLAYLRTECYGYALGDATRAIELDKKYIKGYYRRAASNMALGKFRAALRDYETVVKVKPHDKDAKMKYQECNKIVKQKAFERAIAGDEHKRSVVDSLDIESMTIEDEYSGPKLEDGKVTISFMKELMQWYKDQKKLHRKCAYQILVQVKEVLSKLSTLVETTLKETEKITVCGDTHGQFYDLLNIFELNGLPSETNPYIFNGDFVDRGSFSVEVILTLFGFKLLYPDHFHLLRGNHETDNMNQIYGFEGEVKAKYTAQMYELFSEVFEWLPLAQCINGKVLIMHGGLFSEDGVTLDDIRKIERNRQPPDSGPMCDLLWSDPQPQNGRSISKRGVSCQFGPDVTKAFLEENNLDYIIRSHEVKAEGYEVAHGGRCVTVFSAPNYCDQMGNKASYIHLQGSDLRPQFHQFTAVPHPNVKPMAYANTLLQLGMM
# CSC inhib = blocks cancer stem cells; inhibition, % at 7.5 µM; AID 2717; 300,000 tested, 1.1% active; cancer stem cell-like cells viability, luminescence; in the data active means inhibition above about 75%; tested in HMLE shEcad cells
# PP1 inh = counter-screen for PP5 inhibitors: inhibitors of human PP1-alpha; AID 2235; inhibition, % at 6.7 µM; 320,000 tested, 0.9% active; P62136; purified PP1alpha, OMFP fluorescence;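 active means inhibition above the mean inhibition of all tested compounds plus 3 SD, computed separately for each screening campaign, cut at about 15% in these data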
# Numbers without * were called inactive; / = not tested or not shown. Hits are enriched below; roughly 3.1% of the tested compounds scored in any of these assays.
SMILES,SKKanGAS inh,Beta cell apopt,PP5 inh,CSC inhib,PP1 inh
COC(=O)C(=NNc1c(C)n(C)n(-c2ccccc2)c1=O)C(=O)OC,-10,-1,2,-14,0
C/C(=N/NC(=O)CN1CCN(Cc2ccccc2Cl)CC1)c1cccnc1,-2,3,-2,9,-4
C=C1C(=O)C=C2CN(C(=O)c3ccccc3)[C@@](Cc3ccc(F)cc3)(C(=O)OC)[C@@H]12,-9,113*,2,-2,3
O=C(/C=C\c1ccc2c(c1)OCO2)CC1(O)C(=O)Nc2ccccc21 (stereo not given),4,-12,2,/,-3
O=C(N/N=C\c1ccc([N+](=O)[O-])o1)c1cncc(Br)c1,5,/,1,3,1
Cc1cc(C(=O)Nc2nc(-c3ccccn3)cs2)ccc1[N+](=O)[O-],91*,3,2,-4,9
CCC(=O)Nc1ccc(NC(=O)c2cc3ccccc3o2)cc1,/,4,0,-1,-1
CCOc1ccc(NC(=O)NNC(=O)c2cc3ccccc3cc2O)cc1,-3,-9,-2,-3,10
Cc1cc(C)c2ccc(N)nc2c1O,99*,34,2,25,-6
CNC(=O)COC(=O)/C=C/c1c(C)nn(-c2ccccc2)c1C,-9,-1,-1,-6,-4
COc1ccc(NC(=O)c2nc[nH]c2C(=O)N[C@@H](CC(C)C)C(=O)OC(C)(C)C)cc1,76*,69,5,133*,2
COc1ccccc1/C=C1\SC(=O)N(CCC(=O)NCCCn2ccnc2)C1=O,-11,125*,4,97*,1
Cc1ccnc(NC(=S)N2CCN(c3cccc(C(F)(F)F)c3)CC2)c1,68*,70,4,48,7
CCN(CC)S(=O)(=O)c1ccc(Cl)c(C(=O)Nc2ccc(Cl)cc2[N+](=O)[O-])c1,6,100*,2,7,1
O=C(N/N=C/c1cc(Br)ccc1O)Nc1ccccc1,8,-11,4,-6,6
CC(NC(=O)c1cc(COc2ccccc2)on1)c1nccs1 (stereo not given),3,1,0,15,-1
O=C(Nc1nc2ccccc2[nH]1)NC1CCCCC1,10,10,0,13,-5
O=S(=O)(c1ccc(Cl)cc1)N1CCN(Cc2ccncc2)CC1,-1,-5,2,14,2
CCOc1ccc(/C(O)=C2/C(=O)C(=O)N(c3ccccn3)C2c2ccc(Cl)cc2)c(C)c1 (stereo not given),64*,1,/,-2,/
CCOC(=O)CSc1nc2sc3c(c2c(=O)n1-c1ccc(C)cc1)CCN(C)C3,9,-5,/,-3,/
O=C(Nc1ccc(Cl)c(Cl)c1)N1CCSC1c1ccco1 (stereo not given),4,103*,0,40,-1
CCOC(=O)C1=C(c2ccccc2)N=c2s/c(=C\c3cccc(O)c3)c(=O)n2C1c1cccs1 (stereo not given),54*,20,3,99*,8
COc1cc(S(=O)(=O)N2CCCCCC2)c(OC)cc1Br,-7,-14,5,79*,0
Cc1nnc(SCc2ccccc2CSc2nnc(C)s2)s1,2,1,1,-9,6
Cn1cnc(Sc2ncnc3nc[nH]c23)c1[N+](=O)[O-],-1,-3,-1,84*,-3
SMILES,SKKanGAS inh,Beta cell apopt,PP5 inh,CSC inhib,PP1 inh
O=C(N/N=C/c1cc(Cl)ccc1O)c1ccc(Br)cc1,/,112*,0,100*,6
COc1cccc(F)c1C(C[N+](=O)[O-])c1c(N)n(C)c(=O)n(C)c1=O (stereo not given),-5,97*,1,71,5
COc1ccc(CNCC(O)(c2ccc(Cl)cc2)c2ccc(Cl)cc2)cc1,59*,34,2,-11,12
CCCCCCCC(=O)NNC(=O)c1c(O)c2ccccc2[nH]c1=O,31,4,1,-3,-2
COC/C=C/C1=CC2=CC(=O)C(C)(OC(=O)c3cnc4ccccc4n3)C(=O)C2=CN1CC(C)C (stereo not given),0,-6,-5,25,1
COc1ccc(-c2nn(-c3ccccc3)cc2/C=N/Nc2ccc3ccccc3n2)cc1OC,19,86*,2,5,6
CCN1CCN(C(=O)N[C@@H](C(=O)N[C@@H]2C(=O)N3[C@@H]2SC(C)(C)[C@@H]3C(=O)O)c2ccccc2)C(=O)C1=O,103*,6,-1,2,0
COc1cccc(/C=N/NC(=O)CNC(=O)c2ccc3c(c2)OCCO3)c1O,-8,15,-2,10,-5
